# From publication PMC8384837, “Expanding the binding specificity for RNA recognition by a PUF domain”
# Numbering of substitutions follows the chain as printed.
# How the values were obtained:
# Experiment in all cases: yeast three-hybrid, YBZ-1, SC-Leu-His + 0.5 mM 3-AT, 4 days
# Conditions in all cases: tags: N-Gal4 AD-HA kept; label: inside an RPR1-promoter hybrid RNA with tandem MS2 sites; ssRNA
# [1] = biological target: PUM1 PUF domain R1-VFR (Homo sapiens, UniProt Q14671 828-1176, S863V;R864F;Q867R)
# How it was run: (§1)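 Matching RNA elements and Pumilio-1 PUF domain libraries, randomized at the three base-contacting residues of every repeat, were co-expressed from a centromeric plasmid in strain YBZ-1 (LexA–MS2 coat fusion, HIS3 reporter). The repeat regions were PCR-amplified and Illumina-sequenced from cells grown four days on SC-Leu (input) or SC-Leu-His + 0.5 mM 3-AT (selection). The interaction score is the log change in variant frequency from input to selection. It is computed in log2, with a pseudocount of 1 for absent variants.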
# [2] = biological target: PUM1 PUF domain R1-GAS (Homo sapiens, UniProt Q14671 828-1176, S863G;R864A;Q867S)
# How it was run: as §1
# [3] = biological target: PUM1 PUF domain R3-MCG (Homo sapiens, UniProt Q14671 828-1176, C935M;R936C;Q939G)
# How it was run: as §1
# [4] = biological target: PUM1 PUF domain R4-QGA (Homo sapiens, UniProt Q14671 828-1176, N971Q;H972G;Q975A)
# How it was run: as §1
# [5] = biological target: PUM1 PUF domain R3-VRW (Homo sapiens, UniProt Q14671 828-1176, C935V;Q939W)
# How it was run: as §1
# [6] = biological target: PUM1 PUF domain R5-TRA (Homo sapiens, UniProt Q14671 828-1176, C1007T;Q1011A)
# Sequence of PUM1 PUF domain R5-TRA (Q14671 828-1176 C1007T/Q1011A): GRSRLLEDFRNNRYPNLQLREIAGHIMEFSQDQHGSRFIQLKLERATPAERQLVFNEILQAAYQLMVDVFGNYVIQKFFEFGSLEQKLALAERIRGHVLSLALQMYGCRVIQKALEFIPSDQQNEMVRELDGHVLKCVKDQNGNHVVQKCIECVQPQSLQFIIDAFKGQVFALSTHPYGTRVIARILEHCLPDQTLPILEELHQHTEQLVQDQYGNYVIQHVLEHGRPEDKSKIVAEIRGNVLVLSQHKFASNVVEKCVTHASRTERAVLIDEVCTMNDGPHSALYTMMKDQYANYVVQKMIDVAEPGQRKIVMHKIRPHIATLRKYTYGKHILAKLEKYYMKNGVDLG
# How it was run: as §1
# [7] = biological target: PUM1 PUF domain R8-KNR (Homo sapiens, UniProt Q14671 828-1176, N1122K;Y1123N;Q1126R)
# How it was run: as §1
# [8] = biological target: T1, PUM1 PUF domain R6-FYI (Homo sapiens, UniProt Q14671 828-1176, N1043F;Q1047I)
# T1 sequence: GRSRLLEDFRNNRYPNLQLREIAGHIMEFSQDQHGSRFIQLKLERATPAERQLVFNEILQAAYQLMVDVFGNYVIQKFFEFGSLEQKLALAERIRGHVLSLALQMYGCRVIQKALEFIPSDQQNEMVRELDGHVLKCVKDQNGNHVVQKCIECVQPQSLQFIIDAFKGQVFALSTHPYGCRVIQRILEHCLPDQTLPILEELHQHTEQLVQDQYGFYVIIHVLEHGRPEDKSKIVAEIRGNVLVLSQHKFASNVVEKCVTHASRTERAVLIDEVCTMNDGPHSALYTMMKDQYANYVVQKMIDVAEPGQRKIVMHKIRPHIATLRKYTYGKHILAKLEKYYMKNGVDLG
# How it was run: as §1
# [9] = biological target: T2, PUM1 PUF domain R6-TWS (Homo sapiens, UniProt Q14671 828-1176, N1043T;Y1044W;Q1047S)
# T2 sequence: T1 sequence with F216T, Y217W, I220S
# How it was run: as §1
# [10] = biological target: PUM1 PUF domain R8-RYK (Homo sapiens, UniProt Q14671 828-1176, N1122R;Q1126K)
# How it was run: as §1
# [11] = biological target: PUM1 PUF domain R7-QNR (Homo sapiens, UniProt Q14671 828-1176, S1079Q;E1083R)
# How it was run: as §1
# [12] = biological target: PUM1 PUF domain R7-RVR (Homo sapiens, UniProt Q14671 828-1176, S1079R;N1080V;E1083R)
# How it was run: as §1
# [13] = biological target: PUM1 PUF domain R5-GQA (Homo sapiens, UniProt Q14671 828-1176, C1007G;R1008Q;Q1011A)
# How it was run: as §1
# [14] = biological target: PUM1 PUF domain R5-TND (Homo sapiens, UniProt Q14671 828-1176, C1007T;R1008N;Q1011D)
# How it was run: as §1
# [15] = biological target: PUM1 PUF domain R5-AQR (Homo sapiens, UniProt Q14671 828-1176, C1007A;R1008Q;Q1011R)
# How it was run: as §1
# [16] = biological target: PUM1 PUF domain R5-PHD (Homo sapiens, UniProt Q14671 828-1176, C1007P;R1008H;Q1011D)
# How it was run: as §1
# [17] = biological target: PUM1 PUF domain R1-RFI (Homo sapiens, UniProt Q14671 828-1176, S863R;R864F;Q867I)
# How it was run: as §1
# [18] = biological target: PUM1 PUF domain R1-KIE (Homo sapiens, UniProt Q14671 828-1176, S863K;R864I;Q867E)
# How it was run: as §1
# [19] = biological target: PUM1 PUF domain R3-RMK (Homo sapiens, UniProt Q14671 828-1176, C935R;R936M;Q939K)
# How it was run: as §1
# [20] = biological target: PUM1 PUF domain R7-RKR (Homo sapiens, UniProt Q14671 828-1176, S1079R;N1080K;E1083R)
# How it was run: as §1
sequence,measurement,setting,value
GGCUAGAACUAGUGGAUCCCCCGGCGCCCGGCGGCUCGAGCCCGGGUAAGUGUAAAUCGUCUGCAUGCCGCCGGGCGCCAUGCCUGCAGGUCGACUCUAGAAAACAUG,binding signal,[1],3.96 log2 enrichment (interaction score)
same,binding signal,[2],2.52 log2 enrichment (interaction score)
GGCUAGAACUAGUGGAUCCCCCGGCGCCCGGCGGCUCGAGCCCGGGUAAGUGUAAGUAGUCUGCAUGCCGCCGGGCGCCAUGCCUGCAGGUCGACUCUAGAAAACAUG,binding signal,[3],2.55 log2 enrichment (interaction score)
GGCUAGAACUAGUGGAUCCCCCGGCGCCCGGCGGCUCGAGCCCGGGUAAGUGUACAUAGUCUGCAUGCCGCCGGGCGCCAUGCCUGCAGGUCGACUCUAGAAAACAUG,binding signal,[4],2.09 log2 enrichment (interaction score)
GGCUAGAACUAGUGGAUCCCCCGGCGCCCGGCGGCUCGAGCCCGGGUAAGUGUAAAUAGUCUGCAUGCCGCCGGGCGCCAUGCCUGCAGGUCGACUCUAGAAAACAUG,binding signal,[5],3.7 log2 enrichment (interaction score)
same,binding signal,[6],2.82 log2 enrichment (interaction score)
same,binding signal,[7],1.82 log2 enrichment (interaction score)
same,binding signal,[8],2.78 log2 enrichment (interaction score)
same,binding signal,[9],2.56 log2 enrichment (interaction score)
GGCUAGAACUAGUGGAUCCCCCGGCGCCCGGCGGCUCGAGCCCGGGUAAGCGUAAAUAGUCUGCAUGCCGCCGGGCGCCAUGCCUGCAGGUCGACUCUAGAAAACAUG,binding signal,[7],2.46 log2 enrichment (interaction score)
same,binding signal,[10],7.26 log2 enrichment (interaction score)
GGCUAGAACUAGUGGAUCCCCCGGCGCCCGGCGGCUCGAGCCCGGGUAAGUGUAUAUAGUCUGCAUGCCGCCGGGCGCCAUGCCUGCAGGUCGACUCUAGAAAACAUG,binding signal,[4],2.73 log2 enrichment (interaction score)
GGCUAGAACUAGUGGAUCCCCCGGCGCCCGGCGGCUCGAGCCCGGGUAAGUGAAAAUAGUCUGCAUGCCGCCGGGCGCCAUGCCUGCAGGUCGACUCUAGAAAACAUG,binding signal,[9],5.32 log2 enrichment (interaction score)
GGCUAGAACUAGUGGAUCCCCCGGCGCCCGGCGGCUCGAGCCCGGGUAAGUCUAAAUAGUCUGCAUGCCGCCGGGCGCCAUGCCUGCAGGUCGACUCUAGAAAACAUG,binding signal,[11],3.58 log2 enrichment (interaction score)
same,binding signal,[12],0.98 log2 enrichment (interaction score)
GGCUAGAACUAGUGGAUCCCCCGGCGCCCGGCGGCUCGAGCCCGGGUAAGUGUGAAUAGUCUGCAUGCCGCCGGGCGCCAUGCCUGCAGGUCGACUCUAGAAAACAUG,binding signal,[6],1.91 log2 enrichment (interaction score)
GGCUAGAACUAGUGGAUCCCCCGGCGCCCGGCGGCUCGAGCCCGGGUAAGUGUUAAUAGUCUGCAUGCCGCCGGGCGCCAUGCCUGCAGGUCGACUCUAGAAAACAUG,binding signal,[6],2.4 log2 enrichment (interaction score)
same,binding signal,[13],2.64 log2 enrichment (interaction score)
same,binding signal,[14],2.81 log2 enrichment (interaction score)
same,binding signal,[15],3.22 log2 enrichment (interaction score)
same,binding signal,[16],3.76 log2 enrichment (interaction score)
GGCUAGAACUAGUGGAUCCCCCGGCGCCCGGCGGCUCGAGCCCGGGUAAGUGUAAAUUGUCUGCAUGCCGCCGGGCGCCAUGCCUGCAGGUCGACUCUAGAAAACAUG,binding signal,[1],1.47 log2 enrichment (interaction score)
same,binding signal,[17],2.47 log2 enrichment (interaction score)
same,binding signal,[18],3.28 log2 enrichment (interaction score)
GGCUAGAACUAGUGGAUCCCCCGGCGCCCGGCGGCUCGAGCCCGGGUAAGUGUAAUUAGUCUGCAUGCCGCCGGGCGCCAUGCCUGCAGGUCGACUCUAGAAAACAUG,binding signal,[19],4.31 log2 enrichment (interaction score)
GGCUAGAACUAGUGGAUCCCCCGGCGCCCGGCGGCUCGAGCCCGGGUAAGUUUAAAUAGUCUGCAUGCCGCCGGGCGCCAUGCCUGCAGGUCGACUCUAGAAAACAUG,binding signal,[20],2.99 log2 enrichment (interaction score)
same,binding signal,[12],4.32 log2 enrichment (interaction score)
GGCUAGAACUAGUGGAUCCCCCGGCGCCCGGCGGCUCGAGCCCGGGUAAGUGUCAAUAGUCUGCAUGCCGCCGGGCGCCAUGCCUGCAGGUCGACUCUAGAAAACAUG,binding signal,[15],5.35 log2 enrichment (interaction score)
